# According to PubChem BioAssay:
# Activity calls are given as the source filed them.
# Key:
# [1] = test system: Human papillomavirus type 1a protein E7 (residues 44-93); assay: HPV1a E7 fragment binders on microarrays, primary screen, biochemical, small-molecule microarray, residues 44-93, 635 nm fluorescence (AID 1108); conditions: small-molecule microarray binding, fluorescence 635 nm; higher = more signal;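 note: E7 fragment applied at 1 µg/mL in TBST for 1 h at 4 C; score combines spot fluorescence with its signal to noise ratio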
# [2] = modulators of HCV replicon luciferase signal, primary screen, HCV replication inhibitor project, Huh7 cells, luciferase reporter (AID 1109); conditions: 48 h, higher = more signal;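 note: huh7 hepatoma cells harbouring a luciferase neomycin HCV replicon reporter; luciferase luminescence as measure of HCV replicon replication; test concentration not given here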
# [3] = target: Left-right determination factor 2 (Homo sapiens) (UniProt O00292); assay: LEFTY2 binders on small-molecule microarrays, primary screen, biochemical, small-molecule microarray, 635 nm fluorescence scan (AID 1110); conditions: LEFTY2 binding, higher = more signal
# [4] = target: Calmodulin-1 (Homo sapiens) (UniProt P0DP23); assay: CALM1 binders on microarrays, EGTA buffer, profiling panel, biochemical, small-molecule microarray, Cy5-labelled CALM1 (AID 1111); conditions: Cy5-CALM1 binding fluorescence, higher = more signal;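 note: labelled calmodulin applied in Tris saline Tween buffer holding calcium plus EGTA and DTT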
# [5] = target: Calmodulin-1 (Homo sapiens) (UniProt P0DP23); assay: calcium-bound CALM1 binders on microarrays, profiling panel, artefact control for SMM control-protein annotation, biochemical, small-molecule microarray, Cy5-labelled CALM1, plus calcium (AID 1112); conditions: Cy5-CALM1 binding fluorescence, higher = more signal;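 note: score merges spot fluorescence with signal to noise from triplicate slides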
# [6] = small-molecule microarray binders of probe aWnt5a, primary screen, biochemical, biotinylated probe, 635/667 nm fluorescence (AID 1113); conditions: higher = more signal;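 note: score merges 667 nm fluorescence intensity with signal-to-noise per printed feature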
# [7] = small-molecule microarray binders of probe aShh, primary screen, biochemical, biotinylated probe, 635/667 nm fluorescence (AID 1114); conditions: higher = more signal;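 note: probe is biotin-labelled aShh protein from a stem cell growth factor screen; measures binding of labelled protein to compounds printed on the slide; score merges feature fluorescence at 667 nm with signal-to-noise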
# [8] = small-molecule microarray binders of probe aNog, primary screen, biochemical, biotinylated probe, 635/667 nm fluorescence (AID 1115); conditions: higher = more signal;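 note: probe is biotinylated aNog protein used at 0.15 µg/mL for 1 h at 4 C; z-score combines 667 nm fluorescence of each spot with its signal to noise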
# [9] = target: Torsin-1A-interacting protein 1 (Homo sapiens) (UniProt Q5JTV8); assay: LAP1 binders from COS7 cell lysate, primary screen, small-molecule microarray, 635/667 nm fluorescence (AID 1116); conditions: COS7-hLAP1 lysate binding, 635 nm fluorescence, higher = more signal
# [10] = target: Alpha-bungarotoxin (Bungarus multicinctus) (UniProt P60615); assay: alpha-bungarotoxin binders on microarray, profiling panel, artefact control for SMM control protein annotation, biochemical, small-molecule microarray, Alexa647 label, 635/667 nm fluorescence (AID 1117); conditions: alpha-BTX-A647 binding fluorescence, higher = more signal
# Albumin (Bos taurus) = Albumin (Bos taurus) (UniProt P02769); assay: bovine serum albumin binders on microarray, profiling panel, artefact control for SMM control protein annotation, biochemical, small-molecule microarray, Alexa647 label, 635/667 nm fluorescence (AID 1118); conditions: BSA-A647 binding, fluorescence 635 nm, higher = more signal;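 note: score merges 667 nm emission intensity and signal-to-noise per printed compound spot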
# [11] = small-molecule microarray binders of probe aXIP, primary screen, biochemical, NeuroSMM set, 635/667 nm fluorescence (AID 1119); conditions: higher = more signal, called active from +8 up or from −8 down;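 note: probe is the protein aXip251-270 applied at 1 µg/mL to compound-printed slides; binding of probe to printed compounds measured as 667 nm fluorescence plus signal to noise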
# [12] = small-molecule binders of probe aNOTCH3, primary screen, biochemical, small-molecule microarray, 635/667 nm fluorescence (AID 1120); conditions: higher = more signal;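 note: probe is a biotin-tagged antibody raised against NOTCH3 rather than NOTCH3 protein; score merges spot fluorescence near 667 nm with spot signal to noise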
# [13] = small-molecule binders of probe aNOTCH2, primary screen, biochemical, small-molecule microarray, 635/667 nm fluorescence (AID 1121); conditions: higher = more signal;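 note: score merges feature fluorescence read at 667 nm with its signal to noise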
# [14] = target: Carbonic anhydrase 2 (Homo sapiens) (UniProt P00918); assay: CAII small-molecule binders, profiling panel, biochemical, small-molecule microarray, Alexa647-labelled CAII (AID 1122); conditions: CAII-A647 binding fluorescence, higher = more signal
# [15] = COS7 lysate on small-molecule microarray, probe aHis, 635 nm (AID 1123); conditions: COS7 cell lysate, fluorescence, higher = more signal;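 note: z-score combines 667nm fluorescence intensity with signal-to-noise per printed compound spot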
# [16] = compound binding in COS7 lysate, probe aLAP1, primary screen, cell lysate, small-molecule microarray (AID 1124); conditions: probe aLAP1, fluorescence, higher = more signal;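 note: lysate comes from COS7 cells expressing LAP1 and is applied at 0.3 µg/mL; score merges spot fluorescence near 667 nm with signal-to-noise over triplicate slides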
# Sam68 (KHDRBS1) = assay: Sam68 small-molecule binders, primary screen, biochemical, small-molecule microarray, 635 nm fluorescence (AID 1125); conditions: small-molecule microarray binding, higher = more signal;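 note: score merges 667 nm channel intensity with signal to noise over triplicate slides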
# [17] = test system: Chordin-like protein 2 (CHRDL2); assay: CHRDL2 small-molecule binders, primary screen, biochemical, small-molecule microarray, 635 nm fluorescence (AID 1126); conditions: small-molecule microarray binding, fluorescence 635 nm; higher = more signal;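 note: printed compound slides probed with Chrdl2 protein at 4 µg/mL for 1 h at 4 C; score merges 667 nm emission intensity with signal to noise over three replicate slides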
# [18] = target: Concanavalin-A (Canavalia ensiformis) (UniProt P02866); assay: ConA small-molecule binders, primary screen, artefact control for SMM control protein annotation, biochemical, small-molecule microarray, Alexa647 label, 635 nm (AID 1127); conditions: ConA-A647 binding fluorescence, higher = more signal;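 note: z combines 667 nm emission intensity with signal-to-noise across three replicate slides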
# Concanavalin-A (Canavalia ensiformis), sequence (P02866 whole entry, looked up): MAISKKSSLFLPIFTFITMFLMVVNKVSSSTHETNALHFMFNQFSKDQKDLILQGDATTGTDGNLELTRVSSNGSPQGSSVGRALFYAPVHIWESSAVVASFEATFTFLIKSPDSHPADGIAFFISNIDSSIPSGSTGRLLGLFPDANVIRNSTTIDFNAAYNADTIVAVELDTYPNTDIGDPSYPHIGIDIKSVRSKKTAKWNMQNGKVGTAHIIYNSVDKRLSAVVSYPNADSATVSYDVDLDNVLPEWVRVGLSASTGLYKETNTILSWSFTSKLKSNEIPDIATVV
# Left-right determination factor 2 (Homo sapiens), sequence (O00292 whole entry, looked up): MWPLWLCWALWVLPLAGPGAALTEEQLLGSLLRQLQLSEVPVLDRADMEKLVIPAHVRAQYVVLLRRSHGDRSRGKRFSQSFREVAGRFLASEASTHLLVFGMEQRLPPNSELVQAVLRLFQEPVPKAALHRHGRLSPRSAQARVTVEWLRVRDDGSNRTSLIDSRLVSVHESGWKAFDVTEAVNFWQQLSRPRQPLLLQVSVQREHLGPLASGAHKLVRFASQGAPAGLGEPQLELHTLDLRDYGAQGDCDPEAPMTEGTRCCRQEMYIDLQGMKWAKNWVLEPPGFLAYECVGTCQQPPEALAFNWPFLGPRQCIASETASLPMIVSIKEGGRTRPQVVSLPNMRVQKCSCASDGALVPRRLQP
# Alpha-bungarotoxin (Bungarus multicinctus), sequence (P60615 whole entry, looked up): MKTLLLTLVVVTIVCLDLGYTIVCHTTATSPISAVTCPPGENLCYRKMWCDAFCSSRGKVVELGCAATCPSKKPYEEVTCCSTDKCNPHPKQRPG
# Torsin-1A-interacting protein 1 (Homo sapiens), sequence (Q5JTV8 whole entry, looked up): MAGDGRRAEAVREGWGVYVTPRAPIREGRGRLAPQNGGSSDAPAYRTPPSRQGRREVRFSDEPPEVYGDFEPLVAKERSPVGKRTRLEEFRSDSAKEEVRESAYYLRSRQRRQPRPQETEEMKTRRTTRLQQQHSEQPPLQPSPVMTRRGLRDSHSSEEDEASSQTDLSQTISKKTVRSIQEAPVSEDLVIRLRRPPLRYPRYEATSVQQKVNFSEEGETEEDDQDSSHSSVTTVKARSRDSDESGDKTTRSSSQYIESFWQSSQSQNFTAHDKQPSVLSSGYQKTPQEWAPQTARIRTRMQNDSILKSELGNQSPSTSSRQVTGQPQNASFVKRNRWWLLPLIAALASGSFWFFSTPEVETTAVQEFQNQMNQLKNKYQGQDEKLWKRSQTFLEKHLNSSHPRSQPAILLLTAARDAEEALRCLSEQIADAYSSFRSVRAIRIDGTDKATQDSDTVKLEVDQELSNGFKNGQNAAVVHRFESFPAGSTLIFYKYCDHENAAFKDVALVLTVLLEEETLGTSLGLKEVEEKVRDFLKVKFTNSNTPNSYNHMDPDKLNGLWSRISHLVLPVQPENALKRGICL
# Albumin (Bos taurus), sequence (P02769 whole entry, looked up): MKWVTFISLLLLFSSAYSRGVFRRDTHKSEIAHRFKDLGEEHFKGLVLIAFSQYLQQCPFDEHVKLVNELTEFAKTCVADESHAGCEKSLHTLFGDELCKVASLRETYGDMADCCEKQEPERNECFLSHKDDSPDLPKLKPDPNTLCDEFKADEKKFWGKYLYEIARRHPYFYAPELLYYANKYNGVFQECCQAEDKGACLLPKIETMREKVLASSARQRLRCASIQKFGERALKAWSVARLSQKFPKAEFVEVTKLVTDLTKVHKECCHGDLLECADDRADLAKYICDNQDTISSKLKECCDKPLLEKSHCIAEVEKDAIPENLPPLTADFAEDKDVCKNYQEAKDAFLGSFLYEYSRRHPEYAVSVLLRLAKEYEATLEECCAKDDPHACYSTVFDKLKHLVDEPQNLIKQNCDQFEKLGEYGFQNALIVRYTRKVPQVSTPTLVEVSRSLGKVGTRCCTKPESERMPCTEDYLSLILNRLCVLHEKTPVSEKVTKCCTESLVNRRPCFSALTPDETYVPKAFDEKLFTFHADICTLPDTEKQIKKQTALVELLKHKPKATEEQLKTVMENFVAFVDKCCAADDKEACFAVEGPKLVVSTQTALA
SMILES,composite z-score [1],z-score [2],composite z-score [3],composite z-score [4],composite z-score [5],composite z-score [6],composite z-score [7],composite z-score [8],composite z-score [9],composite z-score [10],composite z-score (Albumin (Bos taurus)),composite Z-score [11],composite z-score [12],composite z-score [13],composite z-score [14],composite z-score [15],composite z-score [16],composite z-score (Sam68 (KHDRBS1)),composite z-score [17],composite z-score [18]
COCCOC(=O)N1C(=O)[C@@]2(c3cc(C#CC4(O)CCCCCC4)ccc31)[C@H](c1ccc(O)cc1)N1[C@H](c3ccccc3)[C@H](c3ccccc3)OC(=O)[C@H]1[C@@H]2C(=O)N1CCCCCCC1,-0.622,-1.05,0.298,-0.39,-0.631,0.0742,0.0907,2.25,1.88,0.88,0.304,-0.0498 (inactive),0.295,-0.123,0.267,1.33,0.855,1.24,0.33,0.423
CC(=O)c1ccc(C(O)C2C=CC3C(=O)N(c4ccccc4)C(=O)C3N2Nc2ccc(C(C)C)cc2)cc1 (stereo not given),0.637,-0.674,0.438,0.889,0.0603,-0.0519,0.0278,1.7,0.415,0.859,0.0031,-0.275 (inactive),0.247,0.216,0.666,1.97,0.463,1.13,-0.185,1.13
C=CCNC(=O)[C@H]1[C@@H]2C(=O)O[C@@H](c3ccccc3)[C@@H](c3ccccc3)N2[C@@H](c2ccc(OCCO)cc2)[C@]12C(=O)Nc1ccccc12,1.39,-1.4,-0.514,1.85,0.345,-0.0405,-0.0505,0.666,1.87,1.4,0.989,1.76 (inactive),-0.261,-0.0877,0.74,2.7,1.15,1.29,-0.832,1.13
C[C@@H]1NC(=O)C([C@@H](C)OCc2ccccc2)NC(=O)[C@@]23C(=O)N[C@@H](Cc4ccccc4)C2[C@H](C)[C@@]2(C)O[C@H]2C3/C=C/C/C=C\CNC1=O (stereo not given in full),-0.663,-0.914,-0.238,-1.17,-1.85,-0.172,0.299,-0.423,-0.215,-0.0334,-1.17,2.08 (inactive),-0.222,-0.125,0.61,-0.13,0.0711,-0.503,0.209,-0.928
COC(=O)[C@@]1(Cc2ccc(F)cc2)[C@H]2c3cc(C(=O)N4CCCC4)n(Cc4ccccn4)c3C[C@H]2CN1C(=O)c1ccccc1,1.42,-1.73,-0.649,1.36,0.652,0.139,0.704,0.874,1.33,0.23,0.0228,-0.104 (inactive),0.547,0.417,0.482,2.95,0.382,1.17,-0.22,0.627
C=CCOC(=O)[C@H]1[C@@H]2C(=O)O[C@@H](c3ccccc3)[C@@H](c3ccccc3)N2[C@@H](c2ccc(OCCOC(=O)[C@@H]3C[C@@H]4C(=O)N[C@@H](CCCC[N+](C)(C)C)C(=O)N4[C@@H]3c3ccc(O)cc3)cc2)[C@]12C(=O)Nc1ccc(I)cc12,1.41,-2.84,0.668,0.167,-0.49,0.0324,0.203,1.06,1.84,0.74,-0.691,0.61 (inactive),-0.0647,-0.0267,0.572,1.28,0.517,1.29,1.14,1.03
CC(=O)OCC1C2CC[C@H]3C(OCc4ccc(F)cc4C(F)(F)F)OC[C@]4(C)[C@H]3C2=C(CN4C(=O)OC(C)(C)C)[C@H](C)C1COC(C)=O (stereo not given in full),0.359,-0.834,-1.65,1.95,1.19,0.591,0.338,0.182,-0.212,0.668,0.349,-0.342 (inactive),0.16,0.117,0.807,0.826,0.95,0.0524,-1.86,1.12
COCCOC(=O)N1C(=O)[C@@]2(c3cc(C#Cc4ccc(OC)cc4)ccc31)[C@H](c1ccc(OCCO)cc1)N1[C@H](c3ccccc3)[C@H](c3ccccc3)OC(=O)[C@H]1[C@@H]2C(=O)NC[C@H](O)c1ccccc1,1.12,-1.69,1.25,1.15,0.842,0.0078,-0.273,0.338,0.851,1.4,0.314,0.217 (inactive),0.154,0.0022,0.471,0.575,0.511,1.3,0.311,1.16
C=CCC(OC(C)=O)[C@@H]1[C@@H](N(Cc2cc3ccccc3o2)C(=O)c2cccc3ccccc23)c2cc(OCCCO)ccc2N1C(=O)c1ccc2ccccc2n1 (stereo not given in full),0.193,0.0107,0.186,-0.153,0.304,-0.0346,-0.0813,-0.0381,0.615,0.0884,0.423,-0.315 (inactive),0.0155,-0.147,0.112,-0.197,0.637,0.31,0.0615,-0.495
CC(C)=CCCC(C)=CC(O)C1C=CC2C(=O)NC(=O)C2N1Nc1ccccn1 (stereo not given),1.13,-0.156,1.45,-0.188,-1.15,0.176,-0.153,-0.0116,1,1.2,0.408,0.992 (inactive),0.254,0.0047,0.725,0.39,0.969,1.25,1.43,0.932
C=C(CCCC)C(=O)CC[C@@H](OC(=O)c1ccccc1-c1ccccc1C(=O)O)c1ccccc1OCCO,1.19,-2.84,0.0268,0.525,-0.954,-0.096,-0.0904,-0.147,2.43,0.16,0.269,-0.136 (inactive),-0.207,-0.14,0.626,-0.467,0.712,0.523,0.492,1.05
